Results published in PubChem BioAssay (NCATS).
Results filed as inconclusive are left out. Calls come from the whole dose curve; as a rule, active = well fitted inhibition curve with a large enough effect; inconclusive = small, poorly fitted or top-dose-only effect; inactive = no such curve, though single readings can be large or run the other way. Where a SMILES comes first, the peptide text is derived from it. The star is where a group is joined. Cbz = O=C(OCc1ccccc1)*; CH2F = FC*

experiment: Primary qHTS for small molecule stabilizers of the endoplasmic reticulum resident proteome: Secreted ER Calcium Modulated Protein (SERCaMP) assay (AID 1508630); conditions: SH-SY5Y GLuc-SERCaMP (Gaussia luciferase released on ER calcium loss) secretion, thapsigargin, luminescence; series mostly up to 38.4 µM; activity change, negative = inhibition: at the top concentration
Summary of the method: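 The SH-SY5Y reporter protocol was run at 3 concentrations up to 38.3 uM (primary) or 11 concentrations (follow-up): 16 h compound, 100 nM thapsigargin for 4 h, then extracellular luciferase luminescence.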
% is set by controls: 0 for no effect and ±100 for the full control effect.

Activity change, negative = inhibition, inactive:
CCCCCCCC/C=C\CCCCCCCC(=O)OC[C@@H](O)COP(=O)(O)O -10.9% [at 3.88 µM], Nc1ncnc2c1ncn2[C@@H]1O[C@H](C(=O)NC2CC2)[C@@H](O)[C@H]1O -32%, [C-]#[N+]c1cc(-c2ccncc2)c(C)[nH]c1=O -8.65% [at 76.3 µM], O=c1ncccn1[C@@H]1O[C@H](CO)C(O)[C@@H]1O (some centres undefined) 23.1%, C=CCn1c(=O)c2c(nc(-c3ccccc3)n2C)n(C)c1=O -10.1%, CCCCCCCC/C=C\C/C=C\C/C=C\CCCC(=O)NCCO -21.6% [at 3.88 µM], NC(C(=O)O)c1cc(O)cc(O)c1 (centres undefined) -16.4%, COC(=O)C1=C(C)NC(C)=C(C(=O)NCCCN2CCC(c3ccccc3)(c3ccccc3)CC2)C1c1ccc([N+](=O)[O-])cc1 (centres undefined) 365%, CCCCC/C=C\C/C=C\C/C=C\C=C\[C@@H](O)CCCC(=O)O -9.05% [at 0.478 µM], O=C(O)c1ccncc1 -3.31%, CCCCC/C=C\C\C=C/C=C/C=C/[C@@H](SC[C@H](N)C(=O)O)[C@@H](O)CCCC(=O)O -5.61% [at 0.478 µM], CCCCCCCCCCCCCCCCCCOC[C@H](COP(=O)([O-])OCC[N+](C)(C)C)OC(C)=O 33.9% [at 3.88 µM], COC(=O)C[C@H](NC(=O)[C@H](C)NC(=O)[C@@H](NC(=O)OCc1ccccc1)C(C)C)C(=O)CF (Cbz-Val-Ala-Asp(OMe)-CH2F) 2.16%, NCCn1oc(=O)[nH]c1=O -14%, COC(=O)[C@H]1C2CC3c4[nH]c5ccccc5c4CCN3CC2CC[C@@H]1O (some centres undefined) 27%, c1ccc(Oc2nc(NC3CCCCC3)c3[nH]cnc3n2)cc1 14.6%, Nc1ncnc2c1ncn2[C@@H]1O[C@H](COP(=O)(O)OP(=O)(O)OC[C@H]2OC(O)[C@H](O)[C@@H]2O)[C@@H](O)[C@H]1O (some centres undefined) -22.6%, CC(=O)OCOC(=O)CN(CC(=O)OCOC(C)=O)c1ccccc1OCCOc1ccccc1N(CC(=O)OCOC(C)=O)CC(=O)OCOC(C)=O 140% [at 21.6 µM], CCCCCCCCCCCCCCCCCCc1ccc(C(=O)/C=C/C(=O)O)cc1 -26.4%, NC(N)=NCCNS(=O)(=O)c1cccc2cnccc12 17.6%, CC(C)n1nnc2cc(C(=O)O)ccc21 -23.1%, CCCCC[C@H](O)/C=C/[C@@H]1[C@@H](C/C=C\CCCC(=O)O)[C@@H](O)C[C@@H]1O -25.7% [at 3.88 µM], CNC(=O)[C@H]1O[C@@H](n2cnc3c(N)ncnc32)[C@H](O)[C@@H]1O -32.2%, NC(C(=O)O)[C@H](O)C(=O)O (some centres undefined) -25.6%, COC(=O)[C@H](Cc1ccc(C#Cc2ccccc2)cc1)NC(=O)C[C@H]1CCCN(C(=N)N)C1 -16.4%, CCCCCCCCCCCCCCCC(=O)OCC(COP(=O)(O)O)OC(=O)CCCCCCCCCCCCCCC (centres undefined) -28.1% [at 3.88 µM], CC(C)=CCN1CCC2(CCc3ccccc32)CC1 -15.2%, COC(=O)c1csc(C(=O)c2c[nH]c3ccccc23)n1 18.4%, NC(C(=O)O)c1cccc(O)c1 (centres undefined) 37.8%, CC(N)(C(=O)O)c1ccc(-c2nn[nH]n2)cc1 (centres undefined) -22.5%, N#Cc1ccccc1OCC(O)CNCCNC(=O)Nc1ccccc1 (centres undefined) -23.7%, Cc1nc(N=Nc2cc([N+](=O)[O-])ccc2Cl)c(COP(=O)(O)O)c(C=O)c1O -3.35%, c1ccc2[nH]c(NCCCc3cnc[nH]3)nc2c1 -17.2%, NS(=O)(=O)c1nn2cc(-c3ccccc3)nc2s1 -44.5%, CC1c2ccccc2CN1CC1=NCCN1 (centres undefined) -8.03%, CCCCC/C=C/C=C1/C(=O)C=C[C@@H]1C/C=C\CCCC(=O)O -9.18% [at 3.88 µM], CCCCC/C=C\C/C=C\CCCCCCCC(=O)O[C@@H](CO)COC(=O)CCCCCCCCCCCCCCCCC 6.55% [at 3.88 µM], C[C@H](NC(=O)CNC(=O)[C@@H](NC(=O)[C@H](Cc1ccccc1)NC(=O)CNC(=O)CNC(=O)[C@@H](N)Cc1ccccc1)[C@@H](C)O)C(=O)N[C@@H](CCCN=C(N)N)C(=O)N[C@@H](CCCCN)C(=O)N[C@@H](CO)C(=O)N[C@@H](C)C(=O)N[C@@H](CCCN=C(N)N)C(=O)N[C@H](CN)CCCCN (HELM PEPTIDE1{F.G.G.F.T.G.A.R.K.S.A.R.[NCCCC[C@@H](CN)N[*:1]]}$$$$V2.0) -10.3% [at 3.88 µM], CC(N)(C(=O)O)c1ccc(P(=O)(O)O)cc1 (centres undefined) 19.4%
